# Screening results deposited in PubChem by several laboratories.
# Rows were chosen to be rich in hits. Some 32% of all compounds tested hit in one or more screens of this group.
# CYP2C19 act: increases human CYP2C19 enzyme activity | P33261 | recombinant CYP2C19, luciferin-H EGE luminescence; hits give high values; 0 = fully inhibited enzyme, 1 = untreated enzyme | activation factor at 5 µM | 96,000 tested, under 10 active;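 active means activation factor of at least 2 at 5 µM in the primary screen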;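 further: 0 = wells with 2.5 mM tranylcypromine and 1 = vehicle-only wells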
# Target sequence (P33261 whole entry, looked up): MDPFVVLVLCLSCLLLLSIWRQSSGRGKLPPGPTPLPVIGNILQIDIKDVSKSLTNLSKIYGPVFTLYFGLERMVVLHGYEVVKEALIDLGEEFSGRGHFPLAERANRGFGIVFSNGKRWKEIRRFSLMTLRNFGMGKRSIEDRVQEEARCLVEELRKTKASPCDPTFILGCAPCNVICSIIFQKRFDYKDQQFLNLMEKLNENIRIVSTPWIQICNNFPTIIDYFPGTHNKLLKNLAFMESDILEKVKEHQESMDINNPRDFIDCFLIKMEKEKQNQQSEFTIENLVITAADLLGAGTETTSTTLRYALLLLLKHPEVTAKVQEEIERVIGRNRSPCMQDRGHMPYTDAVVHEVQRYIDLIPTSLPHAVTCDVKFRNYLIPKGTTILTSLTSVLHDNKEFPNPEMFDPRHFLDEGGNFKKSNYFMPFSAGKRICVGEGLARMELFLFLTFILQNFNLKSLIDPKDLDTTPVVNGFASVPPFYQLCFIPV
# CYP2C9 activ: CYP2C9 (human) activation | P11712 | recombinant CYP2C9, luciferin-H conversion, luminescence; hits give high values; factor 1 = untreated enzyme, 0 = blocked | activation factor at 5 µM | hit rate 1.4% among 96,000;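 active means activation factor of 2 or more for CYP2C9 at a 5 µM dose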;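 further: 0 = sulfaphenazole-blocked wells and 1 = vehicle-only wells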
# PostGolgi yeast: growth inhibition of a yeast mutant, post-Golgi transport screen. post-Golgi transport phenotypic cell assay. inhibition, % at 10 µM. hit rate 0.9% among 98,000. AID 739;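 further: yeast cells grown in 1536-well plates; yeast grown about 18 h at 30C before absorbance read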
# CYP2C19 inh: inhibitors of human CYP2C19; P33261; CYP2C19 Supersomes, luciferin-H EGE luminescence, 30 min; inhibition, % at 5 µM; hit rate 21% among 96,000; AID 778;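 active means CYP2C19 inhibition above a set limit at 5 µM in the primary screen, cut at about 50% in these data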;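 further: plate controls were negative control wells for no effect and 2.5 mM tranylcypromine positive control for full effect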
# PostGolgi ctrl: inhibits growth of the yeast control strain; AID 738; efflux-deficient yeast background strain, growth absorbance A615, 16 h; inhibition, % at 10 µM; hit rate 5% among 98,000
# CYP2C9 inhib: blocks human cytochrome P450 2C9; inhibition, % at 5 µM; AID 777; P11712; CYP2C9 Supersomes, luciferin-H conversion, luminescence; hit rate 20% among 96,000;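 active means blocking of liver enzyme CYP2C9 beyond about 50% at 5 µM, limit read from the data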
# * hit, by the source's call; / = no result given. Unless noted, no stated cut-off is given here; in the data, active means inhibition above about 30%; inactive means the rest.
SMILES,CYP2C19 act,CYP2C9 activ,PostGolgi yeast,CYP2C19 inh,PostGolgi ctrl,CYP2C9 inhib
CCOC(=O)COc1ccc2c(c1)c(C(=O)OCC)c(C)n2CC,0.2,0.6,-4.0,80.3*,5.9,40.3
CCCCNC(=O)CCCn1c(=S)[nH]c2cc3c(cc2c1=O)OCO3,0.9,0.4,14.7,14.9,3.5,59.1*
COc1cc(C)c(C(N)=O)c(OC)n1,1.2,1.3,2.0,-24.0,12.0,-26.1
CCCCCOC(=O)C1=C(C)N(C)C(=O)NC1c1cc(Br)c(O)c(OC)c1 (centres undefined),0.4,0.3,14.9,59.4*,10.2,69.8*
Cc1cc(OC(C)C(=O)N/N=C/CC(C)c2ccccc2)ccc1Cl (centres undefined),0.3,0.8,-7.0,73.9*,-2.3,24.6
COc1ccc(-n2c(Cc3cccn3C)nnc2SCC(=O)Nc2ccc(C)cc2)cc1,0.9,0.5,6.0,13.6,7.5,52.6*
COC(=O)c1cc(NC(=O)Nc2cccc(Cl)c2)ccc1Cl,1.1,1.1,25.2,-11.3,41.4*,-6.8
Cc1cc(=O)[nH]c(SCc2cccc(Br)c2)n1,0.7,0.3,-7.3,33.4,-0.2,74.1*
Cc1ccc(Nc2nc(-c3c(C)nc4ncccn34)cs2)cc1,0.8,2*,-12.4,19.3,19.9,-102.9
CCOc1cccc(OCCCOc2ccccc2)c1,1,0.9,-0.2,2.9,17.1,12.7
CC(C)Cc1cc(C(=O)Nc2ccc(F)cc2F)no1,0.8,1.8,6.2,19.9,6.9,-75.6
O=C(NC(Cc1ccccc1)c1ccc2c(c1)OCCCO2)c1ccc(F)cc1 (centres undefined),0.4,0.1,0.2,64.2*,16.4,90.4*
COc1ccccc1OCCCn1c(=O)oc2ccc(C)cc21,0.4,0.8,-1.8,55.6*,21.7,20.2
CSc1ccc(CNc2cccc3ccccc23)cc1,0,0.9,4.4,98.4*,-0.6,13.2
CCN(CC)CCn1c(=S)[nH]c2cc3c(cc2c1=O)OCO3,1,0.9,-0.8,0.8,2.0,8.4
CNc1nnc(-c2cc3ccccc3oc2=O)s1,0.8,0.9,2.2,16.5,10.6,12.2
Clc1ccc(C2Nc3ccccc3-n3cccc32)cc1 (centres undefined),1.1,1,-12.6,-10.7,11.0,-2.6
COc1ccc(-n2c(Cc3cccn3C)nnc2SCC(=O)Nc2cccc(Cl)c2)cc1,0.8,0.1,-2.7,23.3,10.1,85.4*
CCOCCCNC(=O)C1CCCCN1S(=O)(=O)c1ccc(F)cc1 (centres undefined),0.8,0.9,0.6,19.2,0.0,6.4
Cc1cccc(NC(=O)CS(=O)(=O)c2cn(C)c3ccccc23)c1,0.4,1.1,-2.2,55.8*,25.9,-10.9
CCOc1ccc(NC(=O)NCC2CCN(c3ccc(OC)cc3)C2)cc1 (centres undefined),0.8,0.8,2.0,16.1,8.9,23.9
CC(=O)N1CCN=C1SCc1ccccc1F,0.8,1.1,21.5,22.2,8.0,-6.5
COc1cccc(NC(=O)CC2(CC(=O)O)CCCC2)c1,0.8,0.7,-2.4,22.1,3.7,25.4
CC(C)c1cc(C(=O)Nc2cc(Br)ccc2O)no1,1,0.6,-7.5,4.9,28.0,38.8
COc1cc(C(c2sc3nc(C)nn3c2O)N2CCc3ccccc3C2)cc(OC)c1OC (centres undefined),0.2,0.7,-4.6,83.7*,6.2,32.7
SMILES,CYP2C19 act,CYP2C9 activ,PostGolgi yeast,CYP2C19 inh,PostGolgi ctrl,CYP2C9 inhib
C/C=C/COC(=O)c1[nH]c2c(c1C)C(=O)CC(c1ccc(N(C)C)cc1)C2 (centres undefined),0.8,0.4,4.5,17.8,11.4,64.6*
COc1ccccc1-c1cc(C(F)(F)F)nc(S(=O)(=O)CCCC(=O)N2CCCCC2C)n1 (centres undefined),0.7,1,18.4,32.9,62.2*,-1.0
COc1cc(C2CC(=O)N3CN(Cc4ccco4)CSC3=C2C#N)ccc1OCc1ccccc1 (centres undefined),0.7,0.2,11.8,25.2,9.0,83.0*
COc1ccc(S(=O)(=O)n2ccc(-c3ccc(OCCN(C)c4ccccn4)cc3)n2)cc1,0.7,0.4,-11.3,25.7,1.0,57.2*
CCOC(=O)c1cccc(NC(=O)CN(c2ccc(C)cc2)S(=O)(=O)c2c(C)n[nH]c2C)c1,0.4,0.2,-6.2,61.1*,5.6,82.3*
CC(C)c1nc(SCc2c(F)cccc2Cl)c2c(=O)n(C)c(=O)n(C)c2n1,1,0.3,1.3,1.3,11.8,67.2*
CCCNC(=O)NC(=O)COC(=O)c1ccc(OC)c(S(=O)(=O)N2CCCc3ccccc32)c1,0.6,0,-6.8,37.0,16.7,95.2*
Cc1cccc(N2CCN(C(=O)c3ccc4ncsc4c3)CC2)c1C,0.3,0.7,-4.7,66.1*,4.7,28.1
O=C(O)CN(c1ccccc1F)S(=O)(=O)c1ccccc1,1,0.9,-1.8,0.4,-0.5,12.1
Cn1c(N2CCN(C(=O)C34CC5CC(CC(C5)C3)C4)CC2)nc2ccccc21,1,0.9,/,-0.9,/,6.7
CCOC(=O)c1sc(NC(=O)C(C)(C)C)cc1C,0.7,0.7,-9.0,26.2,15.5,30.6
O=C(CS(=O)(=O)c1cn(Cc2cccc(F)c2)c2ccccc12)N1CCOCC1,0.7,0.9,-11.0,34.3,3.2,13.2
CCOc1ccc(N2C(=O)CC(N3CCN(C(=O)CN4CCCC4)CC3)C2=O)cc1 (centres undefined),1,1,4.5,0.7,3.5,-4.5
Cc1nc2ccccc2nc1OCC(=O)N1CCN(c2ccccc2)CC1,0.8,1.2,2.0,23.3,22.7,-23.5
CC(C)Cc1nc(S(=O)(=O)c2ccc(Cl)cc2)c(N2CCOCC2)o1,0.4,1,6.2,57.2*,2.2,3.5
CC1Cc2nc(SCC(=O)N3CCN(c4ccccc4)CC3)n(C)c(=O)c2S1 (centres undefined),0.3,0.3,-12.6,66.9*,12.9,70.9*
Cn1c(Sc2nc3ccccc3n2C)nc2ccccc21,0.1,0.5,-8.6,94.8*,2.9,53.0*
CCOC(=O)N1CCN(C(=O)c2cccc(NC(=O)c3ccco3)c2)CC1,0.9,0.9,-1.2,13.7,17.7,7.2
COc1ccc(N(CC(=O)Nc2cccc(C)c2)S(=O)(=O)c2c(C)n[nH]c2C)cc1,0,0.2,4.8,95.2*,-6.1,78.8*
C=CCn1c(C)cc(C(=O)CSc2nnc3c(Cl)cc(Cl)cn23)c1C,0.2,1.9,-2.7,77.7*,2.9,-87.9
